Test results: PubChem BioAssay (Tox21)
Results filed as inconclusive are left out. A call without a number means that no potency is given here. Activity calls are given as the source filed them. Calls follow the shape of the full dose curve.

Experiment: cAMP Responsive Elements (CRE) small molecule agonists, cell-based qHTS assay (AID 1963590)
Settings: CRE-bla HEK293T, beta-lactamase FRET ratio, 3 h; series mostly up to 92.4 µM
From the text: U.S. Tox21 Program National Center for Advancing Translational Sciences [NCATS] Division of Preclinical Innovation [DPI] U.S. Environmental Protection Agency [EPA] National Institutes of Environmental Health Sciences [NIEHS] National Toxicology Program [NTP] U.S. Food and Drug Administration [FDA] Tox21 Assay Overview: CREB (cyclic-AMP Responsive Element Binding Protein) is a cellular transcription factor. It binds to certain DNA sequences called cAMP Responsive Elements (CRE) and regulates the transcription of the genes. […] This cell line can be used to find agonists/antagonists of the cyclic AMP signaling pathway. The activation of the report gene under culture conditions can be detected by fluorescence intensity. This cell line has been used to screen the Tox21 10K compound library to identify agonists that induce oxidative stress.
Tox21 Assay Protocol Summary: CRE-bla Hek 293T cells were suspended in assay medium (DMEM containing 10% dialyzed FBS, 0.1 mM NEAA, 1 mM sodium pyruvate and 25 mM HEPES) and dispensed at 2,000 cells/5 uL /well into 1536-well black wall/clear bottom plates using a Multidrop Combi (ThermoFisher Scientific, Waltham, MA) dispenser. After the assay plates were incubated at 37 C/5% CO2 for 18 hrs, 23 nL of compounds dissolved in DMSO, positive controls or DMSO only was transferred to the assay plate by a pintool workstation (Kalypsys, San Diego, CA). After the plates were incubated at 37 C/5% CO2 for 3 hrs, 1 uL of LiveBLAzer B/G FRET substrate (Invitrogen, Carlsbad, CA) was added to each well using Bioraptr Flying Reagent Dispenser (FRD, Aurora Discovery, San Diego, CA). The plates were incubated at room temperature for 2 h.
In the case of `Cc1ccc(C(C)C)cc1O`, the Potency is reported as “inactive”.
With `CCCCCCCCCCCCCCCCCCOCC(O)CO` (stereo not given) the Potency was “inactive”.
With `CC(=O)c1ccc(O)c(C(N)=O)c1` the Potency was “inactive”.
For `NC(=O)c1cccc([N+](=O)[O-])c1`, the Potency was “inactive”.
For `CCCCC(CC)CCC(CC(C)C)OS(=O)(=O)O` (stereo not given), the Potency was “inactive”.
With `CCN(CC)CCN` the Potency was “inactive”.
In the case of `CC(=O)N(CC(O)CO)c1c(I)c(C(=O)NCC(O)CO)c(I)c(C(=O)NCC(O)CO)c1I` (stereo not given), the Potency is reported as “inactive”.
With `Cc1ccc2n[nH]nc2c1` the Potency was “inactive”.
With `CCO[Si](OCC)(OCC)c1ccccc1` the Potency was “inactive”.
With `C=C(C)C(=O)OCCC[Si](Cl)(Cl)Cl` the Potency was “inactive”.
With `CCCc1ccc(N)cc1` the Potency was “inactive”.
In the case of `C=C(C)[C@@H]1CCC2=CCC[C@@H](C)[C@]2(C)C1`, the Potency is reported as “inactive”.
For `NCCN1CCNC1=O`, the Potency was “inactive”.
With `[O]=[Zr]` the Potency was “inactive”.
In the case of `NC(=O)c1ccccc1Cl`, the Potency is reported as “inactive”.
In the case of `O=C1OC(=O)c2c(Cl)c(Cl)c(Cl)c(Cl)c21`, the Potency is reported as “inactive”.
With `COc1cc(C(=S)N2CCOCC2)cc(OC)c1OC` the Potency was “inactive”.
For `O=[N+]([O-])c1ccc(/C=C/c2ccc([N+](=O)[O-])cc2S(=O)(=O)O)c(S(=O)(=O)O)c1`, the Potency was “inactive”.
In the case of `CCC(C)(C)C1CCC(OC)CC1` (stereo not given), the Potency is reported as “inactive”.
In the case of `Cc1ccc(-c2ccccc2C#N)cc1`, the Potency is reported as “inactive”.
In the case of `CCCOC(=O)C(C)O` (stereo not given), the Potency is reported as “inactive”.
In the case of `CCCCC1CCC(O)CC1` (stereo not given), the Potency is reported as “inactive”.
In the case of `COCc1ccc(COC)cc1`, the Potency is reported as “inactive”.
With `CCC(O)CO` (stereo not given) the Potency was “inactive”.
In the case of `O=C1OC(=O)c2ccc3c4c(ccc1c24)C(=O)OC3=O`, the Potency is reported as “inactive”.
With `Cc1ccc2c(ccc3ccccc32)c1` the Potency was “inactive”.
With `Fc1c(F)c(F)c(Br)c(F)c1F` the Potency was “inactive”.
With `CNC(=O)Nc1ccc(Cl)c(Cl)c1` the Potency was “inactive”.
For `O=C(O)c1ccccc1OP(=O)(O)O`, the Potency was “inactive”.
In the case of `NC(=O)c1ccc([N+](=O)[O-])cc1`, the Potency is reported as “inactive”.
In the case of `CCCCCCCCS(=O)(=O)Cl`, the Potency is reported as “inactive”.
In the case of `CC(=O)Nc1ncc([N+](=O)[O-])s1`, the Potency is reported as “inactive”.
With `CCOc1ncc(F)c(=O)[nH]1` the Potency was “inactive”.
With `NC(=O)c1ccc([N+](=O)[O-])cc1Cl` the Potency was “inactive”.
With `COC(=O)OC` the Potency was “inactive”.
For `COCCOCCOCCOCCOC`, the Potency was “inactive”.
With `C=CC(=O)OCCCCCC` the Potency was “inactive”.
In the case of `O=C1OCCO1`, the Potency is reported as “inactive”.
With `NS(=O)(=O)c1ccccc1OC(F)(F)F` the Potency was “inactive”.
For `COCC(C)OC(C)=O` (stereo not given), the Potency was “inactive”.
